Screens (PubChem)
Sampled rows, rich in hits. Any-hit rate of the full collection: about 21%.
DT40 TDP1 no CPT = qHTS for Inhibitors of human tyrosyl-DNA phosphodiesterase 1 (TDP1): qHTS in cells in absence of CPT; AID 686978, 2013; 15% of 420,000 active; DT40 Tdp1-/- hTDP1 cells, no CPT, ATP luminescence, 48 h; Potency, µM (titrated, usually from 46.2 µM), hits mostly inhibitors; further: nearly all actives have a fitted effect of over 55% in size
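Readout: luminescence from CellTiter-Glo after 30 min in the dark at RT. Cells: DT40 Tdp1-/- with stable hTDP1, 400/well. Exposure: compounds alone, ≥48 hr, 37 °C.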
IL1B secr inh = inflammasome signaling inhibition, IL-1 beta readout; THP-1 LPS/ATP IL-1B secretion, AlphaLISA, 16 h; active compounds read low; activity change, % at 57.5 µM; 4.7% of 360,000 active; AID 743279; in the data active means activity change below about -50%; inconclusive means mostly about -30% to -49%
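THP-1 cells pretreated 1 hr with compounds (up to 57.5 uM final), then stimulated with LPS (250 ng/mL final) plus ATP (1.25 mM final); secreted IL-1B measured by AlphaLISA after 16 hr, decreased signal indicating inhibition.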
DRD3 agonist = D3 dopamine receptor (human) agonism; P35462; D3R DiscoveRx beta-arrestin cells, luminescence, 90 min; max activation, %; 0.58% of 410,000 active; in the data active means max activation above about 30%
Target sequence (P35462 whole entry, looked up): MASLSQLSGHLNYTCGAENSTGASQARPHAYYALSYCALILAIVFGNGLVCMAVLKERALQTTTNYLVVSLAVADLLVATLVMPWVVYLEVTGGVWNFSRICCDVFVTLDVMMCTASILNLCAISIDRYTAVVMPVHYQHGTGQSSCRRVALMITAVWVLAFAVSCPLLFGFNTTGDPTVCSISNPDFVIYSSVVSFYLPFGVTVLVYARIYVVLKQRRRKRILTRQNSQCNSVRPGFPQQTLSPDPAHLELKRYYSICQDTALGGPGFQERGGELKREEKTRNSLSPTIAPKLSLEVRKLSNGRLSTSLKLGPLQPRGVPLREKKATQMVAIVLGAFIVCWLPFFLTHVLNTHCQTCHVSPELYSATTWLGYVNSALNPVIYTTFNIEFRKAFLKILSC
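Agonist-mode cell screen: cells plated at 1500/well and incubated overnight at 37 °C, then exposed to library compounds for 90 min at 37 °C. Detection reagent was added for 30–60 min at room temperature, and luminescence was read.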
TDP1 cell CPT = DT40-hTDP1 cell growth loss with CPT; chicken DT40 Tdp1-/-;hTDP1 cells + 20 nM CPT, ATP luminescence, 48 h; AID 686979; Potency, µM (series often up to 46.2 µM), most hits filed as inhibitors; 12% of 420,000 active; further: nearly all actives have a fitted effect of over 55% in size
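Chicken DT40 Tdp1-/- cells complemented with human TDP1, 400 cells/well, exposed to compounds plus 20 nM camptothecin for at least 48 h at 37 C; viability read as ATP content by CellTiter-Glo luminescence.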
ClpP mod = qHTS Assay for Activators of ClpP | ATP-dependent Clp protease proteolytic subunit (Bacillus subtilis (strain 168)), P80244 | purified B. subtilis ClpP, FRET peptide cleavage, 20 min | Potency, µM (titrated, usually from 57.5 µM) | 1.9% of 340,000 active | AID 651965, 2013; active means well fitted falling curve with a large enough effect; inconclusive means small, poorly fitted or top-dose-only effect; inactive means no such curve, though single readings can be large or run the other way; further: the source files actives as falling curves though it sought activators and does not explain the sign; nearly all actives have a fitted effect of over 65% in size
Target sequence (P80244 whole entry, looked up): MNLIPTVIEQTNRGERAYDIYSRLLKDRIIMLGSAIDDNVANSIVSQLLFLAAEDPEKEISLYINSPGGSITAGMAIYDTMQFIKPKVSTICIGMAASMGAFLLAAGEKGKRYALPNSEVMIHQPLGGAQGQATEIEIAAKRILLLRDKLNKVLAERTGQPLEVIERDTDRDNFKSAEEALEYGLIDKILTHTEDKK
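Buffer: 100 mM Tris/HCl pH8, 100 mM KCl, 0.05% low protease BSA, 2.5% glycerol, 0.01% Tween-20. ClpP 10 microg/mL final; 20 min RT; delta FRET normalized to ADEP and DMSO controls.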
D3 antag = D3 dopamine receptor (human) antagonism. AID 652054. P35462. 2.5% of 360,000 active. max response, negative = inhibition, %. D3R cells, DiscoveRx beta-arrestin luminescence, antagonist mode; active compounds read low; in the data active means max response below about -50%; inconclusive means no clear call, values can overlap the other calls
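Cells expressing the human receptor were seeded at 1500 cells/well, incubated overnight at 37 degrees C in 5% CO2, then exposed to library compounds with dopamine controls for 90 minutes at 37 degrees C before luminescent detection.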
Of the large screens only hits and unclear results are named; the others gave an inactive call. Unless noted, the call rests on the fitted dose curve; in most records, active means well fitted inhibition curve with a large enough effect; inconclusive means small, poorly fitted or top-dose-only effect; inactive means flat fitted curve, though single readings scatter.

Cc1cc(/C=C2\SC(=Nc3ccc(F)cc3)NC2=O)c(C)n1-c1ccc(S(N)(=O)=O)cc1	DT40 TDP1 no CPT 5.2µM, TDP1 cell CPT 5.2µM
Cc1cc(F)ccc1S(=O)(=O)Nc1ccc(C(=O)N2CCCCCC2)cc1	DT40 TDP1 no CPT inconclusive, TDP1 cell CPT inconclusive
CCOc1c(CC2C(=O)Nc3ccc(Br)cc32)cccc1OC (configuration not stated)	DT40 TDP1 no CPT 16µM, TDP1 cell CPT inconclusive (no result: IL1B secr inh, D3 antag)
CC1CN(C(=O)CSc2nnc(NC(=O)NC(C)(C)C)s2)CC(C)O1 (configuration not stated)	DT40 TDP1 no CPT inconclusive
COc1ccc(CNC(=O)Nc2cccc(C)c2)cc1	none
O=C(CSc1nc(-c2ccco2)nc2cc(=O)[nH]n12)Nc1ccc(F)cc1	none (no result: IL1B secr inh, D3 antag)
CSc1cccc(N2C(=O)N(Cc3ccc([N+](=O)[O-])cc3)c3ccccc3S2(=O)=O)c1	none (no result: IL1B secr inh, D3 antag)
O=C(OCc1cn([C@H]2CN(C(=O)C3CCCCC3)[C@@H](c3ccccc3)C[C@@H]2O)nn1)c1ccccc1	DT40 TDP1 no CPT 21µM, TDP1 cell CPT inconclusive
C=C(C)CSc1cc(C)nc2c(-c3ccccc3)c(C)nn12	DT40 TDP1 no CPT inconclusive, TDP1 cell CPT inconclusive
O=C(Nc1ccc(F)cc1F)c1ccc2c(O)c(S(=O)(=O)c3ccc(Cl)cc3)c(=O)[nH]c2c1	none (no result: IL1B secr inh, D3 antag)
C=C1CC2C3CCC4=CC(=O)C=C[C@]4(C)[C@@]3(F)[C@@H](O)C[C@]2(C)[C@@]1(O)C(=O)COC(C)=O (some centres not stated)	none (no result: IL1B secr inh, ClpP mod, D3 antag)
Cc1c(-n2c(SC(C)C(=O)NC(N)=O)nc3ccccc3c2=O)c(=O)n(-c2ccccc2)n1C (configuration not stated)	none
CC(=O)c1ccc(OCC(O)CN2CCc3ccccc3C2)cc1 (configuration not stated)	DT40 TDP1 no CPT inconclusive, D3 antag -84 (no result: ClpP mod)
CSc1ccc(/C=N/N2CCN(Cc3ccc(Cl)cc3)CC2)cc1	TDP1 cell CPT inconclusive, D3 antag -54
CCCCc1c(O)nc(SCC(=O)c2ccccc2)[nH]c1=O	DT40 TDP1 no CPT inconclusive, TDP1 cell CPT inconclusive
Cc1cc(C)c2cc(C#N)c(N3CCCN(C(=O)c4cnccn4)CC3)nc2c1	DT40 TDP1 no CPT 18µM (no result: ClpP mod)
CCOC(=O)c1ccc(NC(=S)NCC(O)c2ccccc2)cc1 (configuration not stated)	DT40 TDP1 no CPT 18µM, TDP1 cell CPT inconclusive
Cc1ccc(S(=O)(=O)N2C[C@H]3N(C(=O)OC(C)C)N(C(=O)OC(C)C)C[C@H](OC(=O)NCc4ccccc4)[C@@]3(O)C2)cc1	DT40 TDP1 no CPT 21µM, TDP1 cell CPT 21µM
O=C(NCC1Cc2cccc(-c3ncccn3)c2O1)c1cccc(-c2ccccc2F)c1 (configuration not stated)	DT40 TDP1 no CPT inconclusive (no result: IL1B secr inh, DRD3 agonist, ClpP mod, D3 antag)
O=C(CCCCCn1c(=S)[nH]c2cc3c(cc2c1=O)OCO3)N1CCN(Cc2ccccc2)CC1	TDP1 cell CPT 9.2µM
O=C1c2ccccc2C(Nc2cccnc2)N1Cc1ccccc1 (configuration not stated)	none
CCC(C)(C)n1nnnc1C(c1cc2cc(C)ccc2[nH]c1=O)N1CCCC1 (configuration not stated)	ClpP mod inconclusive
C=CC[C@H](CC(=O)NCCO)C(=O)N[C@@H](COC(=O)[C@@H](CC=C)Cc1ccc(F)cc1)Cc1ccccc1	DT40 TDP1 no CPT inconclusive, TDP1 cell CPT 21µM
O=C(Nc1ccc(F)c(Cl)c1)c1cc(-c2ccco2)on1	DT40 TDP1 no CPT inconclusive (no result: ClpP mod)
COCCCNC(=O)Cn1c(=O)n(-c2ccccc2)c(=O)c2c1c1cc(OC)ccc1n2C	none (no result: IL1B secr inh, D3 antag)
CCCCC1(Cc2ccc(OC)c([N+](=O)[O-])c2)C(=O)N(c2ccccc2)N(c2ccccc2)C1=O	DT40 TDP1 no CPT inconclusive, TDP1 cell CPT inconclusive
COc1ccccc1C(=O)NC(CCSC)C(=O)Nc1ccc(C)c(S(=O)(=O)N2CCOCC2)c1 (configuration not stated)	DT40 TDP1 no CPT inconclusive, IL1B secr inh inconclusive, TDP1 cell CPT inconclusive
Cc1ccc(S(=O)(=O)Nc2ccc3c(c2)CCCN3C(=O)c2cccs2)cc1C	DT40 TDP1 no CPT 16µM, TDP1 cell CPT 21µM (no result: IL1B secr inh, D3 antag)
Cc1ccc(S(=O)(=O)c2nnn(CC(=O)Nc3ccccc3C)c2N)cc1	none (no result: IL1B secr inh, D3 antag)
Cc1ccc(NC(=O)c2sc3nc(N4CCOCC4)c4c(c3c2N)CCCC4)cc1	DT40 TDP1 no CPT inconclusive, ClpP mod inconclusive
Cc1ccc(Nc2nc3c(c(=O)[nH]2)CCCC3)cc1	DT40 TDP1 no CPT inconclusive, TDP1 cell CPT inconclusive
COc1ccc(NC(=S)NCc2ccc3c(c2)cc(C)n3C)cc1	DT40 TDP1 no CPT inconclusive, TDP1 cell CPT 18µM, D3 antag inconclusive
COc1cccc(/C=C/C(=O)c2ccc3c(c2)OCCO3)c1OC	DT40 TDP1 no CPT inconclusive, IL1B secr inh -99, TDP1 cell CPT 4.1µM (no result: ClpP mod)
O=c1c(Br)ccc(Br)cc1Br	DT40 TDP1 no CPT 0.0651µM, IL1B secr inh -99.8, TDP1 cell CPT 0.0291µM, D3 antag -114.3
Clc1ccc2ncnc(NCc3ccc4c(c3)OCO4)c2c1	DT40 TDP1 no CPT 2.5µM, TDP1 cell CPT 3.2µM (no result: IL1B secr inh, DRD3 agonist, ClpP mod, D3 antag)
CC(=O)c1cccc(S(=O)(=O)N2CCC(c3nc4ccccc4[nH]3)CC2)c1	none (no result: ClpP mod)
N#Cc1nc(N2CCCCC2)nc(N2CCCCC2)n1	DT40 TDP1 no CPT 12.6µM, TDP1 cell CPT inconclusive (no result: IL1B secr inh, DRD3 agonist, D3 antag)
Cn1nnnc1SCC1=C(C(=O)O)N2C(=O)[C@@H](NC(=O)[C@H](OC=O)c3ccccc3)[C@H]2SC1	none (no result: IL1B secr inh, ClpP mod, D3 antag)
CC1CCC(N(C)C(=O)CN2C(=O)NC(c3ccccc3)(c3ccccc3)C2=O)CC1 (configuration not stated)	DT40 TDP1 no CPT inconclusive, TDP1 cell CPT 23µM
COc1ccccc1/C=C/C(=O)N1CCc2cc(OC)c(OC)cc2C1C (configuration not stated)	DT40 TDP1 no CPT inconclusive, IL1B secr inh -70, TDP1 cell CPT inconclusive (no result: ClpP mod)
O=C(OCN1C(=O)c2ccccc2C1=O)c1cccnc1SC(F)F	none (no result: ClpP mod)
CCN(CC)c1ccc(NC(=O)c2ccccn2)cc1S(=O)(=O)Nc1ccccc1OC	DT40 TDP1 no CPT 21µM, TDP1 cell CPT 16µM
Cc1ccc(-n2ncc3c(NCCCN4CCOCC4)ncnc32)cc1C	DT40 TDP1 no CPT 23µM, TDP1 cell CPT inconclusive (no result: IL1B secr inh, D3 antag)
Cc1ccc2nc(C3CCN(S(=O)(=O)c4ccc5ccccc5c4)CC3)[nH]c2c1	DT40 TDP1 no CPT inconclusive, IL1B secr inh -69.3, TDP1 cell CPT inconclusive
Cc1c(Cl)cccc1NC(=O)Cn1c(=O)n(Cc2ccco2)c(=O)c2sc3ccccc3c21	DT40 TDP1 no CPT inconclusive, TDP1 cell CPT inconclusive (no result: IL1B secr inh, D3 antag)
O=C(NC(=S)Nc1ccc(S(=O)(=O)N2CCCC2)cc1)c1cccs1	DT40 TDP1 no CPT inconclusive, TDP1 cell CPT inconclusive
